Experimental data from the supplement of paper PMC6805474.

Tests used:
[1] = test system: Schistosoma mansoni schistosomula (LE); assay: XTT viability relative to DMSO control; higher = more viable (less active); settings: 72 h; 10 µM
Protocol: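 XTT/PMS was then added for a further 24 h (72 h total) and A450 was read. % viability = (sample - heat-killed control)/(DMSO control - heat-killed control) x 100, from duplicate wells in two independent experiments.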

[2] = test system: Schistosoma mansoni schistosomula (NMRI); assay: phenotypic severity score (0-4); higher = more antischistosomal effect, active = 2 or more; settings: 10 µM
[3] = test system: Schistosoma mansoni schistosomula (Liberian); assay: drug effect (1 - score/DMSO control score) (fraction); higher = more antischistosomal effect, active = 0.5 or more; extreme values may be limits of the assay; settings: 10 µM
Summary of the method: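 Schistosomula of the Liberian strain of Schistosoma mansoni were mechanically transformed from cercariae, pre-incubated for at least 12 h, and placed at 50 per well in flat-bottom 96-well plates with Medium 199 containing 5% FCS. Compounds were tested in duplicate at 10 µM at 37 °C and 5% CO2, alongside wells holding 0.1% DMSO. Parasites were scored visually at 10× after 24, 48 and 72 h on a quarter-point scale running from 3 (normal) to 0 (dead). Drug effect came from the mean test-well score relative to the mean DMSO-well score, with negative values set to zero and plates accepted only when the DMSO wells averaged at least 2.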
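Wherever phenotypic severity score (0-4) is given: visual microscopic scoring of shape, motility and density changes versus 0.5% DMSO solvent controls, one point per descriptor, degeneracy or death scored 4, mean of duplicate wells.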

SMILES | XTT viability [1] [%] | phenotypic severity score ([2]; 24 h) | phenotypic severity score ([2]; 48 h) | phenotypic severity score ([2]; 72 h) | drug effect ([3]; 24 h) | drug effect ([3]; 48 h) | drug effect ([3]; 72 h)
Cc1ccc2nc(Cl)c(CNCc3cccs3)cc2c1 | 83.2 | 0 (inactive) | 0 (inactive) | 0 (inactive) | 0.182 (inactive) | 0.2 (inactive) | 0.0727 (inactive)
CCn1ncc2c(NC3CCOCC3)c(CNC(=O)c3ccnn3C)c(C)nc21 | 92.5 | 0 (inactive) | 0 (inactive) | 0 (inactive) | 0.05 (inactive) | 0.0811 (inactive) | 0.0303 (inactive)
CC(=O)NC[C@H]1CN(c2ccc(N3CCSCC3)c(F)c2)C(=O)O1 | 145 | 0 (inactive) | 0 (inactive) | 0 (inactive) | 0.136 (inactive) | 0.2 (inactive) | 0.236 (inactive)
CC(C)(C)n1nc(Cc2cccc3ccccc23)c2c(N)ncnc21 | 85.5 | 0 (inactive) | 0 (inactive) | 0 (inactive) | 0.15 (inactive) | 0.222 (inactive) | 0.625 (active)
CC(Oc1cccc(Cl)c1)C(=O)Nc1ccc2oc(-c3ccncc3)nc2c1 (stereo unspecified) | 109 | 1 (inactive) | 0 (inactive) | 0 (inactive) | 0.318 (inactive) | 0.45 (inactive) | 0.564 (active)
CC(C)(C)c1cnc(NC(=O)c2ccccc2O)s1 | 79.9 | 0 (inactive) | 1 (inactive) | 1 (inactive) | 1 (active) | 1 (active) | 1 (active)
NC(=O)c1cc(-c2ccsc2)ccc1OCCOc1ccccc1 | 89.5 | 0 (inactive) | 0 (inactive) | 0 (inactive) | 0.158 (inactive) | 0.111 (inactive) | < 0 (inactive)
CNCCC(Oc1ccc(C(F)(F)F)cc1)c1ccccc1 (stereo unspecified) | 20.4 | 0 (inactive) | 0 (inactive) | 0 (inactive) | 0.05 (inactive) | 0.0811 (inactive) | 0.333 (inactive)
CCCCOC(=O)Nc1cc2nc(C3CCCCC3)[nH]c2cc1N1CCCC1 | 132 | 3 (active) | 4 (active) | 4 (active) | 0.15 (inactive) | 0.389 (inactive) | 0.562 (active)
O=C(CCC1CCCCC1)Nc1cccc(-c2nnc(-c3ccco3)o2)c1 | 145 | 2 (active) | 4 (active) | 4 (active) | 0.182 (inactive) | 0.2 (inactive) | 0.167 (inactive)
CCN(CC)CCCN1CCN(C(=O)c2cccc(-c3noc(C(F)(F)F)n3)c2)CC1 | 97.3 | 0 (inactive) | 0 (inactive) | 1 (inactive) | 0.2 (inactive) | 0.111 (inactive) | 0.25 (inactive)
COc1cccc(NC(=O)c2c(NC(=O)c3cccnc3)sc3c2CCC3)c1 | 94.4 | 0 (inactive) | 0 (inactive) | 0 (inactive) | 0.25 (inactive) | 0.222 (inactive) | 0.438 (inactive)
CC(c1cc(Cl)cc(Cl)c1)N(C)c1ncc2c(N)nc(N)nc2n1 (stereo unspecified) | 42.2 | 0 (inactive) | 0 (inactive) | 0 (inactive) | < 0 (inactive) | < 0 (inactive) | 0.167 (inactive)
Nc1nc(N)c2c3c(sc2n1)CN(Cc1ccccc1)CC3 | 131 | 0 (inactive) | 0 (inactive) | 0 (inactive) | 0.15 (inactive) | 0.278 (inactive) | 0.438 (inactive)
COC(=O)c1cccc2oc(-c3cccc(OC)c3NC(=O)c3cc(-c4ccccc4)on3)nc12 | 88.1 | 0 (inactive) | 0 (inactive) | 0 (inactive) | 0.351 (inactive) | 0.333 (inactive) | 0.312 (inactive)
CNC(=O)c1nn(C)c2c1C(C)(C)Cc1cnc(Nc3ccc(N4CCN(C)CC4)cc3)nc1-2 | 157 | 3 (active) | 4 (active) | 4 (active) | 0.364 (inactive) | 0.8 (active) | 0.891 (active)
COCC(C)NC(=O)CSc1ncnc2sc(-c3ccccc3)cc12 (stereo unspecified) | 93.6 | 0 (inactive) | 0 (inactive) | 0 (inactive) | 0.1 (inactive) | 0.135 (inactive) | 0.111 (inactive)
COc1cc(NC(C)CCCN)c2ncccc2c1 (stereo unspecified) | 77.4 | 0 (inactive) | 0 (inactive) | 0 (inactive) | < 0 (inactive) | 0.135 (inactive) | 0.333 (inactive)
